# This is a sample that favours compounds with a hit; in the whole collection about 7.9% have one here.
# Lassa entry inh = blocks Lassa virus binding to or entry into cells | Potency, µM (doses to about 37.9 µM), without a hit: top-dose activity change, negative = inhibition, hits mostly inhibitors | Lassa virus pseudotype entry inhibition, cell reporter | 1.2% of 300,000 active; calls by dose curve; tested in HEK293 cells; also: potency is read from the fitted curve at half-maximal effect; nearly all actives have a fitted effect of over 50% in size
# HCV inh = HCV inhibition; Huh7.5.1 HCVcc-Cre infection, luciferase reporter, 44 h; Potency, µM (titrated, usually from 41.8 µM), inactives show top-dose activity change, negative = inhibition, most hits filed as inhibitors; 3.4% of 340,000 active; AID 651820; active = well fitted inhibition curve with a large enough effect; inconclusive = small, poorly fitted or top-dose-only effect, or another doubt; inactive = no such curve, though single readings can be large or run the other way; also: potency is read from the fitted curve at half-maximal effect
#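 A cell-based infection assay in which seeded cells (1,000 per well) receive test compound after 4 h, are inoculated with HCVcc-Cre at approximately 0.5 moi, and are incubated 44 h before luminescence detection.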
# FMDV inh = blocks foot and mouth disease virus. FMDV antiviral cell-based qHTS. Potency, µM (highest dose often 57.9 µM), without a hit: top-dose activity change, negative = inhibition, most hits filed as inhibitors. 1.2% of 410,000 active. AID 1159524; calls by dose curve; tested in HEK293T cells; also: read-out not given here; potency is read from the fitted curve at half-maximal effect; nearly all actives have a fitted effect of over 45% in size
# MARV entry inh = inhibitors of Marburg virus binding or cell entry; Potency, µM (titrated, usually from 37.8 µM), for inactives: at the top dose activity change, negative = inhibition, most hits filed as inhibitors; Marburg virus pseudotyped entry inhibition, cell reporter; 1.8% of 300,000 active; calls by dose curve; tested in HEK293 cells; also: potency is read from the fitted curve at half-maximal effect
# HCMV inh = blocks human cytomegalovirus replication | HFF cells, HCMV-luciferase reporter, 72 h; active compounds read low | activity change, negative = inhibition, % at 57.5 µM | 4.5% of 410,000 active | AID 1259415; in the data active = activity change below about -60%; inconclusive = no clear call, values can overlap the other calls; inactive = above about -39%
#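 Two-dose cell screen: HFF monolayers treated with compounds and infected with luciferase-expressing HCMV at 1 PFU/cell, 72 h at 37C, then lysed for luciferase measurement.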
# Active calls of the source: *; u = inconclusive; x = no result shown; [ ] = dose if it differs, or a comment. % is scaled to controls: 0 for no effect and ±100 for the full control effect.
SMILES,Lassa entry inh,HCV inh,FMDV inh,MARV entry inh,HCMV inh
COCCCn1c(=N)c(C(N)=S)cc2c(=O)n3cccc(C)c3nc21,-1%,u,-13%,u,u
Cc1ccc(NC(=O)c2ccc(NCCCN3CCC(C)CC3)c([N+](=O)[O-])c2)c(C)c1,x,11µM*,4%,x,u
O=C(COc1ccc2ccc(=O)oc2c1)NCCc1c[nH]c2ccc(F)cc12,x,-21%,u,x,-35
CC(=Nc1ccccc1)C1=C(O)C(Cc2ccccc2)NC1=O (stereo not drawn),-14%,21%,33%,6%,-76*
COc1ccc(OC)c(C(C)NC(=O)Cn2c(=O)cc(C)c3c(C)nn(-c4ccc(C)cc4)c32)c1 (stereo not drawn),0%[46.1 µM],x,-5%,x,12
COc1cccc(/C=N/NC(N)=S)c1OCc1ccccc1Cl,12%,u,u,u,-78*
CC(C)CNC(=O)N1c2ccccc2Sc2ccccc21,u,-2%,-10%,u,-23
COc1cc(C(=O)NC(C)C2CC3CCC2C3)cc(OC)c1OC (stereo not drawn),u,-12%,-12%,0%,109
COc1ccc(OC)c(-c2cc(C3CCN(c4cc(Cl)nc(N)n4)CC3)[nH]n2)c1,u,u,18µM*,u,-89*
CCOC(=O)N1CCC(NC(=O)c2cc3c(-c4cccc(OC)c4)nn(C)c3s2)CC1,-27%,u,u,-17%[46.1 µM],-20
COc1cc2c(C(=O)N3CCN(C)CC3)c(C)n(-c3ccccc3)c2cc1Br,13%,1%,-8%,u,2
COc1ccc(OCC(=O)N2CCN(c3nnc(-c4ccc(C)cc4)c4ccccc34)CC2)cc1,u,8.9µM*,28µM*,u,-29
Nc1n[nH]c(-c2ccc(Br)cc2)c1Cl,2%,-9%,-5%,-8%,-109*
Cc1ccc(CCNc2nc3c(S(=O)(=O)c4ccccc4)nnn3c3ccsc23)cc1,-3%[46.1 µM],x,-7%,x,-8
CCC(C)NC(=O)C1CCN(C(=O)c2cc3sccc3n2Cc2ccc(Cl)cc2)CC1 (stereo not drawn),x,x,14µM*,u,x
CC(C)c1ccc(CN2C(=O)C(n3cccc3)c3cccc(F)c32)cc1 (stereo not drawn),x,x,x,x,-31
COc1cc(CN(C)CCc2ccccc2)ccc1OCc1ccccc1,-28%,3.5µM*,-21%,18µM*,-32
CCOc1ccc(-c2cc3nc(C4CCN(C(=O)OC(C)(C)C)CC4)c(C(=O)Nc4cccc(Cl)c4C)cn3n2)cc1,-9%[46.1 µM],x,-28%,u,5
O=C1C[C@H](NCc2ccc3c(c2)OCO3)C(=O)N1Cc1ccc2c(c1)OCO2,x,x,x,26%,x
CCn1cc(Cl)c(C(=O)N2N=C(c3ccc4ccccc4c3)CC2c2ccccc2O)n1 (stereo not drawn),u,u,-25%,u,2
Cc1ccc(OCC(=O)N(C)CC(=O)Nc2ccc(F)cc2)c([N+](=O)[O-])n1,13%[46.1 µM],10%,-1%,-1%,-1
CCCCOc1ncnc2c1[nH]c1ccc(F)cc12,u,2.8µM*,x,u,-94*
CC(C)c1cccc(-c2csc(C(C)(O)c3ccc(F)c(F)c3)n2)c1 (stereo not drawn),x,x,1%,x,-77*
C[C@H](CO)N1C[C@H](C)[C@H](CN(C)C(=O)Nc2ccc(-c3cccs3)cc2)OCc2cnnn2CCCC1=O,x,x,-15%,x,-61*
COc1cc(NC(=O)c2cc(C(C)C)on2)c(OC)cc1Cl,u,11µM*,-8%,15µM*,85
COc1ccc(S(=O)(=O)N(CC(=O)Nc2cccc(C(F)(F)F)c2)c2ccc(C)cc2)cc1,u,x,-16%,u,-36
O=C(Nc1nc(-c2ccccn2)cs1)C1COc2ccccc2O1 (stereo not drawn),x,35µM*,-18%,x,-83*
O=C(c1ccc2c(c1)N(Cc1cccc(Cl)c1)C(=O)c1ccccc1S2(=O)=O)N1CCN(c2ccccn2)CC1,x,14µM*,-6%,x,-84*

# Compound activity (PubChem BioAssay)
